Source: the supplement of paper PMC12350171
Structures can show the parent of a compound that is named as a salt.

Columns and labels:
Details in all cases: 20 µM
[1] = test system: Haemophilus parainfluenzae; assay: growth AUC normalised to DMSO control (fraction of control); higher = less growth inhibition, active = hit call of the paper
Procedure, shortened: (§1)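 After two anaerobic passages, pathogens were added at a starting OD578 of 0.01 to pre-reduced mGAM plates holding compound at 20 μM with 1% DMSO; hemin and NAD were supplemented for Haemophilus parainfluenzae. Sealed with breathable membranes, plates were read at OD578 hourly for 24 h, in three biological replicates. The trapezoidal rule, applied up to the exponential-to-stationary transition, gave the growth-curve AUC, which was normalised to DMSO controls on the same plate.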

[2] = test system: Salmonella enterica typhimurium; assay: as above
Procedure, shortened: as §1

Shigella flexneri = assay: as above
Procedure, shortened: as §1

Vibrio cholerae = assay: as above
Procedure, shortened: as §1

[3] = test system: Yersinia pseudotuberculosis; assay: as above
Procedure, shortened: as §1

P. vulgatus RND KO = assay: growth AUC normalised to DMSO control (median) (fraction of control); higher = less growth inhibition, active = hit call of the paper
Procedure, shortened: (§2)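 After two overnight anaerobic passages, strains were inoculated at OD578 0.01 into mGAM in 96-well plates containing approved-drug library compounds at 20 μM and 1% DMSO. Growth was followed by reading OD578 hourly for 24 h within an anaerobic incubator. Area under the curve, taken by the trapezoidal rule up to the start of stationary phase, was normalised to same-plate vehicle wells, and the median of three biological replicates is listed.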

P. vulgatus WT = assay: as above
Procedure, shortened: as §2

[4] = test system: S. enterica typhimurium WT; assay: as above
Procedure, shortened: as §2

[5] = test system: S. enterica typhimurium tolC KO; assay: as above
Procedure, shortened: as §2

Measured: growth AUC normalised to DMSO control
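Wherever growth AUC normalised to DMSO control (median) is given: active when median AUC fell below 0.1.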

COc1ccc(OC)c(C(O)C(C)N)c1 (configuration not stated) [Methoxamine hydrochloride]
active: P. vulgatus WT 0.0385
inactive: [1] 1 | [2] 1.01 | Shigella flexneri 0.984 | Vibrio cholerae 1.01 | [3] 0.991 | P. vulgatus RND KO 0.987 | [4] 1.01 | [5] 0.999

c1ccc2c(c1)OCC(C1=NCCN1)O2 (configuration not stated) [Idazoxan hydrochloride]
inactive: [1] 1.01 | [2] 1.02 | Shigella flexneri 1.02 | Vibrio cholerae 1.02 | [3] 0.982 | P. vulgatus RND KO 0.997 | P. vulgatus WT 0.98 | [4] 0.999 | [5] 0.998

CC(C)C[C@H]1C(=O)N2CCC[C@H]2[C@]2(O)O[C@](NC(=O)[C@@H]3C=C4c5cccc6[nH]c(Br)c(c56)C[C@H]4N(C)C3)(C(C)C)C(=O)N12 [Bromocryptine mesylate]
inactive: [1] 1 | [2] 1 | Shigella flexneri 0.996 | Vibrio cholerae 0.996 | [3] 1.03 | P. vulgatus RND KO 1.01 | P. vulgatus WT 1.03 | [4] 1.02 | [5] 0.994

CC(C)CC(N(C)C)C1(c2ccc(Cl)cc2)CCC1 (configuration not stated) [Sibutramine hydrochloride]
inactive: [1] 0.969 | [2] 1 | Shigella flexneri 0.971 | Vibrio cholerae 0.967 | [3] 1 | P. vulgatus RND KO 1.02 | P. vulgatus WT 1.02 | [4] 1 | [5] 0.999

Oc1cc(Cl)ccc1Oc1ccc(Cl)cc1Cl [Triclosan]
inactive: [3] 0.911 | P. vulgatus RND KO 0.462 | P. vulgatus WT 0.357
active: [1] 0.0433 | [2] 0.00977 | Shigella flexneri 0.0073 | Vibrio cholerae 0.184 | [4] 0.00521 | [5] 0.00694

CN[C@@H]1[C@@H](O)[C@@H](O[C@@H]2[C@@H](O)[C@H](O[C@H]3O[C@H](CN)CC[C@H]3N)[C@@H](N)C[C@H]2N)OC[C@]1(C)O.CN[C@@H]1[C@@H](O)[C@@H](O[C@@H]2[C@@H](O)[C@H](O[C@H]3O[C@H]([C@@H](C)N)CC[C@H]3N)[C@@H](N)C[C@H]2N)OC[C@]1(C)O.CN[C@@H]1[C@@H](O)[C@@H](O[C@@H]2[C@@H](O)[C@H](O[C@H]3O[C@H]([C@@H](C)NC)CC[C@H]3N)[C@@H](N)C[C@H]2N)OC[C@]1(C)O [Gentamicine sulfate]
inactive: [1] 0.864 | [2] 1 | Shigella flexneri 1.02 | Vibrio cholerae 1.04 | [3] 1.02 | P. vulgatus RND KO 1.05 | P. vulgatus WT 1.02 | [4] 1 | [5] 1

CN(C)C(=O)Oc1ccc[n+](C)c1 [Pyridostigmine iodide]
inactive: [1] 0.994 | [2] 1 | Shigella flexneri 1.03 | Vibrio cholerae 1.02 | [3] 0.992 | P. vulgatus RND KO 1 | P. vulgatus WT 1.03 | [4] 1.01 | [5] 0.991

C=CCN1CC[C@]23c4c5ccc(O)c4O[C@H]2C(=O)CC[C@@]3(O)[C@H]1C5 [Naloxone hydrochloride]
inactive: [1] 1.01 | [2] 0.981 | Shigella flexneri 1.03 | Vibrio cholerae 1 | [3] 1.01 | P. vulgatus RND KO 1.03 | P. vulgatus WT 0.997 | [4] 1.01 | [5] 1

NC(=O)CN1CCCC1=O [Piracetam]
inactive: [1] 0.975 | [2] 0.991 | Shigella flexneri 0.957 | Vibrio cholerae 0.992 | [3] 0.993 | P. vulgatus RND KO 0.989 | P. vulgatus WT 0.982 | [4] 0.984 | [5] 0.996

NCCCNCCSP(=O)(O)O [Amifostine]
inactive: [1] 1.02 | [2] 1.02 | Shigella flexneri 0.99 | Vibrio cholerae 1.01 | [3] 0.992 | P. vulgatus RND KO 1.02 | P. vulgatus WT 1.07 | [4] 1.02 | [5] 1.01

NCC(O)c1ccc(O)cc1 (configuration not stated) [Octopamine hydrochloride]
inactive: [1] 1.03 | [2] 1 | Shigella flexneri 0.999 | Vibrio cholerae 1.01 | [3] 1.02 | P. vulgatus RND KO 1.02 | P. vulgatus WT 1.03 | [4] 1 | [5] 1.03

C[C@]12CC[C@H]3[C@@H](CCC4=CC(=O)CC[C@@H]43)[C@@H]1CC[C@@H]2O [Nandrolone]
inactive: [1] 1.99 | [2] 0.995 | Shigella flexneri 0.981 | Vibrio cholerae 0.967 | [3] 0.981 | P. vulgatus RND KO 0.999 | P. vulgatus WT 1.03 | [4] 1.01 | [5] 0.981

Oc1ccc2c3c1O[C@H]1[C@@H](O)CC[C@@]4(O)[C@@H](C2)N(CC2CCC2)CC[C@]314 [Nalbuphine hydrochloride]
inactive: [1] 0.982 | [2] 0.984 | Shigella flexneri 0.974 | Vibrio cholerae 0.984 | [3] 0.905 | P. vulgatus RND KO 0.997 | P. vulgatus WT 0.966 | [4] 0.988 | [5] 0.995
